Screens (PubChem)
AI-2 QS modul = Vibrio harveyi AI-2 quorum sensing modulation. Vibrio harveyi JMH597 AI-2 luminescence/OD600 ratio, 9 h; stronger effect = lower value; strain lacks LuxN and CqsS sensors; 0 = neutral-control median. activity change, % at 7.5 µM. hit rate 0.4% among 300,000; in the data active = activity change below about -75%, passing the limit was not always enough;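 also: luminescence divided by OD600 gain over 9 h not by final OD600 alone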
V-ATPase pH = yeast V-ATPase proton transport regulation by pHLuorin | S. cerevisiae, pHLuorin cytosolic pH fluorescence | hit rate 0.37% among 350,000 | response, % at 10 µM; in the data active = response mostly above about 7.3%, no sharp cut-off; inactive = mostly below about 5.4%; also: actives read high
Efflux pump mplx = antifungal efflux pump inhibition, Nile Red retention; S. cerevisiae Candida pump triplex; inhibition, % at 10 µM; hit rate 0.44% among 330,000; AID 485275;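 active = plate passing quality check with inhibition over a set limit, or well fluorescence over plate mean plus 4 SD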;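 also: Nile Red retained in pooled yeast measured as flow cytometry median fluorescence; 0% = buffer negative control and 100% = Enniatin B positive control; higher means more Nile Red kept so more efflux inhibition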
ATG4B inhibitor = blocks human ATG4B protease cleavage of LC3 substrate. Q9Y4P1. ATG4B cleavage of LC3-PLA2, NBD-HPC fluorescence, 1 h. inhibition, % at 8.33 µM. hit rate 0.51% among 340,000. AID 504462; in the data active = inhibition above about 40%
Target sequence (Q9Y4P1 whole entry, looked up): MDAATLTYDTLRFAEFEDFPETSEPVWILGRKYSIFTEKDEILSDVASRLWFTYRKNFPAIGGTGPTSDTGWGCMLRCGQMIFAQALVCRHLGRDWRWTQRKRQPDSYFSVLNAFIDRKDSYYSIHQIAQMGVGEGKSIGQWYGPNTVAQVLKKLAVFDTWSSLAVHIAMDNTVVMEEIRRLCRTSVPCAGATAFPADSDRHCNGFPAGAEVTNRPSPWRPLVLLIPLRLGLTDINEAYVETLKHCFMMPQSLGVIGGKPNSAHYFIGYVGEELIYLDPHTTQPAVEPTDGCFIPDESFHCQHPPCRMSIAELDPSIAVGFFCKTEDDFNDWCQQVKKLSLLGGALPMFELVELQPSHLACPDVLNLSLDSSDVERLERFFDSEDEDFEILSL
SUMO Mot1 rescue = SUMOylation pathway inhibition by Mot1-301 growth rescue; S. cerevisiae Mot1-301 growth rescue, ATP luminescence, 38.5C; percent above DMSO median, 100 means doubled; growth rescue, % at 18.8 µM; hit rate 1% among 320,000;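 active = every valid replicate shows activation above 250% relative to neutral control wells; inactive = the rest, any valid replicate at or below 250%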;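 also: OY570 slx delta 5 strain wells were the positive control but not used for scaling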
Yeast cmpd fluor = compound fluorescence in yeast efflux pump counter-screen. shares compounds with Efflux pump mplx. hit rate 4% among 1,700. S. cerevisiae AD/pABC3, flow cytometry. AID 588517. fluorescence ratio to DMSO, % at 10 µM;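 active = fluorescence ratio to DMSO above its plate's cutoff, the plate mean ratio plus 5 SD, cut at about 210% in these data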;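 also: unstained yeast with no Nile Red so the signal is compound autofluorescence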
Mdr1 pump inh = Candida Mdr1 efflux pump inhibition; S. cerevisiae AD/CaMDR1, Nile Red efflux, flow cytometry; AID 588518; shares compounds with Efflux pump mplx; hit rate 1% among 1,700; inhibition, % at 10 µM; in the data active = inhibition above about 26%;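 also: 0% = DMSO vehicle and 100% = reference inhibitor; higher means more Nile Red retained so more efflux inhibition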
CaCdr2 efflux inh = Candida Cdr2 efflux pump inhibition; AID 588520; hit rate 4% among 1,700; Nile Red retention ratio vs DMSO, % at 10 µM; shares compounds with Efflux pump mplx; S. cerevisiae AD/CaCDR2, Nile Red retention, flow cytometry; in the data active = Nile Red retention ratio vs DMSO above about 190%;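 also: higher ratio means more blocking of Cdr2 efflux of the dye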
CaCdr1 efflux inh = inhibitors of Candida albicans Cdr1 efflux pump. S. cerevisiae AD/CaCDR1, Nile Red efflux, flow cytometry. hit rate 1% among 1,700. inhibition, % at 10 µM. shares compounds with Efflux pump mplx;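 active = inhibition above the screen-wide mean plus twice its standard deviation, cut at about 32% in these data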
Numbers without * were called inactive; x = not tested or not shown. An excerpt weighted towards active compounds, which were near 2.5% of everything screened.

SMILES | AI-2 QS modul | V-ATPase pH | Efflux pump mplx | ATG4B inhibitor | SUMO Mot1 rescue | Yeast cmpd fluor | Mdr1 pump inh | CaCdr2 efflux inh | CaCdr1 efflux inh
N#Cc1ccc(OCC(=O)NNC(=S)NC2CCCCC2)cc1 | x | 1 | 0 | -20 | -10 | x | x | x | x
CCN(CC)c1ccc(C=N/C(C#N)=C(\N)C#N)cc1 | 19 | -1 | 0.7* | -5 | -13 | 128 | 1 | 348* | 2
COc1ccc2c(c1)C(=O)N1[C@H]3c4cc(Cl)ccc4OC[C@@H]3[C@H](c3ccccc3)[C@]1(C)C(=O)N2 | x | 1 | 0 | 8 | 150 | 89 | 0 | 112 | 0
CC(=O)Nc1ccc(-c2cn3cc(C)ccc3n2)cc1 | 6 | -3 | 6.5* | -6 | 0 | 99 | 0 | 89 | 0
CCCCN1C(N)=NC[C@H]1Cc1ccc(O)cc1 | 19 | -3 | 0 | -11 | -16 | 99 | 0 | 101 | 0
Cc1ccc(-c2csc3ncnc(Cl)c23)cc1 | -1 | -1 | 0 | 10 | 1 | x | x | x | x
COc1ccc(CCNC(=O)CCCc2ccccc2)cc1OC | 32 | 1 | 0 | -2 | -3 | x | x | x | x
N#C/C(=C\c1ccccn1)c1nc2ccccc2s1 | 13 | -1 | 1.6* | -1 | 0 | 160 | 0 | 247* | 1
Cc1ccc(Cn2nnc3c(=O)[nH]c(C4CCN(S(=O)(=O)c5ccc(C)cc5)CC4)nc32)cc1 | 21 | -6 | 0 | -8 | 32 | 100 | 0 | 112 | 1
CCCCN=C(NNc1ccc(Br)cc1)C(=O)OCC | 7 | -1 | 17* | -3 | 126 | 100 | 0 | 104 | 0
COc1ccc(/C=N/NC(=O)c2nc(Cl)c(Cl)c(N)c2Cl)cc1COc1ccc(F)cc1F | -3 | 0 | 1.0* | -9 | 0 | 106 | 0 | 114 | 1
Cc1ccc(C(CC(=O)O)NC(=O)CN2C(=O)c3ccccc3C2=O)cc1 (configuration not stated) | 16 | 2 | 0 | 5 | 3 | x | x | x | x
CCOC(=O)c1c(NC(=O)COC(=O)c2ccncc2)sc(C)c1C | 11 | -2 | 0.5* | -4 | 138 | 95 | 0 | 101 | 0
COCCCn1c(C)nc2c(c1=O)c1nc3ccccc3nc1n2CCc1ccccc1 | -4 | 0 | 0 | -11 | -2 | x | x | x | x
COc1ccc2cc(CN(CC3CCCO3)S(=O)(=O)c3ccc(C(C)=O)cc3)c(=O)[nH]c2c1 (configuration not stated) | 24 | 6 | 0.3* | -12 | -1 | 96 | 0 | 109 | 92*
CCCc1nnc(NC(=O)COc2ccc3c(c2)OCO3)s1 | x | -1 | 93* | -7 | 8 | 99 | 0 | 109 | 0
CC(=O)c1ccc(C(=O)NC2CC(C)(C)Cc3c2cnn3-c2ccccc2)cc1 (configuration not stated) | -1 | 1 | 0 | 18 | 2 | x | x | x | x
COC(=O)CSc1nn(-c2ccc(F)cc2)c(=S)s1 | 16 | 3 | 0 | -15 | 264 | x | x | x | x
Cc1ccccc1OCCNc1cc(N2CCN(CCO)CC2)ccc1[N+](=O)[O-] | 6 | -2 | 19* | -22 | 11 | 107 | 0 | 95 | 0
COC(=O)c1ccc(/C=C(\C#N)c2nc3ccccc3s2)cc1 | 28 | 4 | 0 | 0 | -2 | 102 | 0 | 120 | 0
CC1Oc2ccccc2N(CC(=O)c2ccc(F)cc2)C1=O (configuration not stated) | -26 | -1 | 1.1* | 9 | 121 | 100 | 0 | 100 | 0
O=[N+]([O-])c1cccc(C(=Nc2ccccc2)NO)c1 | -33 | 2 | 0 | 3 | x | x | x | x | x
CCOc1ccc(C(=O)Nc2cccc(-c3nc4cccnc4o3)c2)cc1Cl | 32 | -8 | 1.0* | 8 | -1 | 113 | 0 | 114 | 0
CCCC(=O)N1CCN(Cc2ccc3c(c2)OCO3)CC1 | 8 | -2 | 0 | -2 | 1 | x | x | x | x
CNC(=S)NNC(=O)c1ccc(=O)n(Cc2cccc(C(F)(F)F)c2)c1 | 13 | -2 | 0 | -5 | -13 | x | x | x | x
SMILES | AI-2 QS modul | V-ATPase pH | Efflux pump mplx | ATG4B inhibitor | SUMO Mot1 rescue | Yeast cmpd fluor | Mdr1 pump inh | CaCdr2 efflux inh | CaCdr1 efflux inh
COc1ccc(-c2cc(C(=O)Nc3ccc(OC)c(OC)c3)no2)cc1 | 17 | 0 | 1.4* | 6 | 279 | 102 | -1 | 108 | 0
CN(C)N1C(N)=C(C#N)C(c2cccc(Cl)c2)C2=C1CCCC2=O (configuration not stated) | 0 | -1 | 0 | 1 | -11 | x | x | x | x
O=C(COC(=O)CCN1C(=O)/C(=C\C=C\c2ccccc2)SC1=S)Nc1cc(F)ccc1F | 12 | 1 | 0.8* | 24 | -17 | 105 | 0 | 106 | 0
CC1CN(C(=O)c2cccc(C(=O)N3CC(C)OC(C)C3)c2)CC(C)O1 (configuration not stated) | 0 | -2 | 0 | -9 | -11 | x | x | x | x
CCc1ccc(NC(=O)Cn2cc([N+](=O)[O-])nc2C)cc1 | 10 | 11 | 0 | -1 | -6 | x | x | x | x
Cc1cccc(CS(=O)(=O)Cc2ccc(C(=O)NCc3ccco3)o2)c1 | 3 | 3 | 13* | -1 | -1 | 109 | 0 | 101 | 0
N/C(=N\NS(=O)(=O)c1ccccc1Cl)c1ccccn1 | -9 | 5 | 0 | 5 | -8 | x | x | x | x
CCC(C)N(C(=O)Cn1nnc(-c2ccc(F)cc2)n1)C1CCS(=O)(=O)C1 (configuration not stated) | 21 | -1 | 0.5* | 1 | -1 | 114 | 1 | 123 | 0
CNS(=O)(=O)c1ccc(C(=O)NCC(=O)NCC2COc3ccccc3O2)cc1 (configuration not stated) | x | 1 | 0.6* | -2 | 47 | 105 | 0 | 95 | 0
CCOC(=O)N1CCN(C(=O)C2CCN(C(=O)c3ccccc3C)CC2)CC1 | x | 7 | x | -10 | x | x | x | x | x
CC12CC(NC(=O)N1c1cccc(C(=O)NCc3ccccn3)c1)c1ccccc1O2 (configuration not stated) | 49 | -1 | 0 | -11 | -2 | x | x | x | x
COc1ccc(CNC(=O)C(=O)NCC2OCCN2S(=O)(=O)c2ccc(C)cc2)cc1 (configuration not stated) | -5 | 10 | 0 | 7 | 3 | 95 | 0 | 106 | 0
CCC(=O)N1CCc2cc(S(=O)(=O)Nc3ccc4c(c3)OCCO4)ccc21 | 7 | 5 | 0 | -10 | 11 | x | x | x | x
COC(=O)[C@H](CCSC)NC(=O)NCc1cccs1 | 6 | 0 | 6.7* | 2 | 13 | 110 | 0 | 102 | 0
Cc1ccc(S(=O)(=O)NN2C(=O)/C(=C/c3cccs3)SC2=S)cc1 | 115 | -3 | 0 | -2 | 324 | 98 | 0 | 87 | 0
O=C(CN1CCN(C(=O)N2CCOCC2)CC1)Nc1ccc(Br)cc1 | 13 | -4 | 17* | -9 | -5 | 98 | 0 | 103 | 0
O=c1/c(=C/c2ccccn2)sc2nc3ccccc3n12 | 26 | -2 | 0 | -1 | -15 | x | x | x | x
